Reference: PubChem BioAssay (EPA / NIEHS)
Results filed as inconclusive are left out. Activity calls are given as the source filed them. The calls were made as follows: active = hit-call score of the fitted dose curve at least 0.9, where 1 is the maximum; inconclusive = response in the unintended direction; inactive = score below 0.9.

What follows are compounds tested on Glyceraldehyde-3-phosphate dehydrogenase (Homo sapiens) (UniProt P04406) (assay: CLD_GAPDH_48hr: CellzDirect (CLD) Gene Expression Assay for Baseline Control (Glyceraldehyde 3-phosphate dehydrogenase) at 48 hours (AID 2283706);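 also: active means higher GAPDH mRNA than DMSO vehicle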).
Chain of Glyceraldehyde-3-phosphate dehydrogenase (Homo sapiens) (P04406 whole entry, looked up): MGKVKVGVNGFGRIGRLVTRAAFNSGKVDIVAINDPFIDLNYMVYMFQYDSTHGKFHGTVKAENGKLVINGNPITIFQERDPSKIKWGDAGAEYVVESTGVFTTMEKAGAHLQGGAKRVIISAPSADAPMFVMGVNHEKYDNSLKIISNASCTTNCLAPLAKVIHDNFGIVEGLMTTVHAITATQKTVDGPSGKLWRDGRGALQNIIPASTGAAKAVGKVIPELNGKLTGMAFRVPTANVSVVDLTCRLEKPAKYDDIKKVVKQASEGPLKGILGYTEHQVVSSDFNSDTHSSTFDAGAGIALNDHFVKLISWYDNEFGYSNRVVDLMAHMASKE
Procedure: CLD_48hr is a cell-based, multiplexed-readout assay that uses hepatocyte, a human liver primary cell, with measurements taken at 48 hours after chemical dosing in a 96-well plate.CLD_GAPDH_48hr is one of 16 assay component(s) measured or calculated from the CLD_48hr assay. It is designed to make measurements of mRNA induction, a form of inducible reporter, as detected with chemiluminescence signals by Quantitative Nuclease Protection Assay (qNPA) technology.Data from the assay component CLD_GAPDH_48hr was analyzed at the endpoint, CLD_GAPDH_48hr, in the positive analysis fitting direction relative to DMSO as the negative control and baseline of activity. Using a type of inducible reporter, gain-of-signal activity can be used to understand changes in the reporter gene as they relate to the gene GAPDH. Furthermore, this assay endpoint can be referred to as a secondary readout, because this assay has produced multiple assay endpoints where this one serves a background control function. To generalize the intended target to other relatable targets, this assay endpoint is annotated to the background measurement intended target family, where subfamily is baseline control.
Human hepatocyte cultures were treated daily for two consecutive days with fresh dosing solutions containing appropriate concentrations of the 320 ToxCast chemicals (chemical identities were blinded to CellzDirect and other ToxCast collaborators), vehicle control (0.2% DMSO), and positive control inducers as summarized in Table 1. Due to the large number of treatment groups and chemicals examined, the ToxCast chemicals were divided into two groups (spanning two independent cultures of hepatocytes from separate donor preparations (Hu778: ToxCast plates 1 and 2; Hu776: ToxCast plates 3 and 4). Each preparation of human hepatocyte cultures was treated with respective vehicle control, medium only control, set of six positive controls/reference chemicals for the five hepatic receptor pathways, and a subset of eight of the ToxCast chemicals (indoxacarb, pyrithiobac-sodium, norflurazon, cyhalofop-butyl, methomyl, thiram, acetochlor, and propiconazole). These replicate data, coupled with internal replicates designed within the blinded ToxCast chemical library, provided additional data to evaluate interindividual differences between hepatocyte preparations and their potential impact on chemical profiles.Cell morphology and integrity were evaluated using phase-contrast microscopy as an indicator of hepatocyte cell health (Tyson & Green, 1987). Cultures for each treatment group (i.e., media, vehicle [0.2% DMSO], positive control inducers [multiple concentrations], and the ToxCast chemicals [multiple concentrations]) were observed and cell morphology was assessed relative to vehicle control cultures at each harvest time point (0, 6, 24, or 48 h). […] Images were evaluated at the conclusion of the study to assess changes in cell integrity and account for the effects of chemical exposure on uncharacteristic changes in concentration-dependent gene expression profiles. The results from these determinations of apparent cytotoxicity were annotated (yes/no) alongside the corresponding qNPA data for reference.At the conclusion of each treatment period, hepatocyte cultures (96-well) were washed with 1 volume of HBSS, lysed by addition of 25 ul ArrayPlate lysis buffer (HTG, Tucson, AZ), and 70 ul/well of Denaturation Oil, denatured by incubation at 95C for 10 min, and frozen at approximately -70C until analysis by nuclease protection assay (qNPA) (Roberts et al., 2007). For qNPA analysis, cell lysates were thawed at 50C for approximately 30 min, qNPA probes were added, and samples were incubated at 95C for 10 min to begin the detection process by denaturing the target RNA, dissociating the duplexes and secondary structure hybridization. At the conclusion of the hybridization period, S1 nuclease reagent was added to each sample to digest all nonprotected nucleotides at 50C for 60-90 min. […]
In the case of CC1=NNC(=O)N(/N=C/c2cccnc2)C1, the outcome is reported as “inactive”. With Cc1nn(-c2cc(NS(C)(=O)=O)c(Cl)cc2Cl)c(=O)n1C(F)F the outcome was “inactive”. For CC[C@H](C)[C@H]1O[C@]2(C=C[C@@H]1C)C[C@@H]1C[C@@H](C/C=C(\C)[C@@H](O[C@H]3C[C@H](OC)[C@@H](O[C@H]4C[C@H](OC)[C@@H](NC)[C@H](C)O4)[C@H](C)O3)[C@@H](C)/C=C/C=C3\CO[C@@H]4[C@H](O)C(C)=C[C@@H](C(=O)O1)[C@]34O)O2, the outcome was “inactive”. With Nc1nc(N)nc(NC2CC2)n1 the outcome was “inactive”. For COP(=O)(OC)OC(Br)C(Cl)(Cl)Br (centres undefined), the outcome was “inactive”. In the case of COc1cc(OC)nc(Sc2cccc(Cl)c2C(=O)O)n1, the outcome is reported as “inactive”. With CC1(C(=O)Nc2ccc(O)c(Cl)c2Cl)CCCCC1 the outcome was “inactive”. With CCOC(=O)CC(SP(=O)(OC)OC)C(=O)OCC (centres undefined) the outcome was “inactive”. With CN1COCN(Cc2cnc(Cl)s2)C1=N[N+](=O)[O-] the outcome was “inactive”. In the case of CCCOc1nn(C(=O)NS(=O)(=O)c2ccccc2C(=O)OC)c(=O)n1C, the outcome is reported as “inactive”. S=C1NCCN1 was tested, and the outcome was “inactive”. CCC(CC)Nc1c([N+](=O)[O-])cc(C)c(C)c1[N+](=O)[O-] was tested, and the outcome was “inactive”. In the case of CNC(=O)ON=C(SC)C(=O)N(C)C, the outcome is reported as “inactive”. With CC(C)=CC1C(C(=O)OCN2C(=O)C3=C(CCCC3)C2=O)C1(C)C (centres undefined) the outcome was “inactive”. For CCCSP(=O)(OCC)SCCC, the outcome was “inactive”. For CCCOCC(=Nc1ccc(Cl)cc1C(F)(F)F)n1ccnc1, the outcome was “inactive”. With Nc1c(Cl)cc([N+](=O)[O-])cc1Cl the outcome was “inactive”. CC(C)N(C(=O)SCC(Cl)=C(Cl)Cl)C(C)C was tested, and the outcome was “inactive”. For CN(C)NC(=O)CCC(=O)O, the outcome was “inactive”. In the case of CSC1=N[C@@](C)(c2ccccc2)C(=O)N1Nc1ccccc1, the outcome is reported as “inactive”. For CSc1nnc(C(C)(C)C)c(=O)n1N, the outcome was “inactive”. For COP(=O)(NC(C)=O)SC (centres undefined), the outcome was “inactive”. With O=c1ccc(=O)[nH][nH]1 the outcome was “inactive”. CCOP(=O)(OCC)Oc1cc(C)nc(C(C)C)n1 was tested, and the outcome was “inactive”. CNC(=O)ON=C(C)SC was tested, and the outcome was “inactive”. With CN(C)[C@@H]1C(=O)C(C(N)=O)=C(O)[C@@]2(O)C(=O)C3=C(O)c4c(O)cccc4[C@@](C)(O)[C@H]3[C@H](O)[C@@H]12 the outcome was “inactive”. With N#CSCSC#N the outcome was “inactive”. In the case of CCCCOC(=O)c1ccccc1C(=O)O, the outcome is reported as “inactive”. In the case of CCc1cnc(C2=NC(C)(C(C)C)C(=O)N2)c(C(=O)O)c1 (centres undefined), the outcome is reported as “inactive”. For CN(C)C(=O)Nc1cccc(C(F)(F)F)c1, the outcome was “inactive”. C[N+]1(C)CCCCC1 was tested, and the outcome was “inactive”. In the case of CCc1cccc(C)c1N(C(=O)CCl)C(C)COC (centres undefined), the outcome is reported as “inactive”. For CC(=NC#N)N(C)Cc1ccc(Cl)nc1, the outcome was “inactive”. For CCC(=NOC/C=C/Cl)C1=C(O)CC(C2CCOCC2)CC1=O (centres undefined), the outcome was “inactive”.
